Results reported in ChEMBL document CHEMBL3988442, “University of Dundee, Small-Polar-MMV Screening Library” (2021).
The whole screen tested about 69,000 compounds, of which about 1,000 (1.4%) showed an effect of 50% or more. This is one part of a sample in which strong results are shown more often than they occur.

Test system: Leishmania donovani
Test: Leishmania intramacrophage assay
Assay type: functional, organism-based
Set-up: scale not given: in the data most compounds retested in dose-response had high values

SMILES | Percent Effect (30.3 µM, […]) [%] | Percent Effect (30 µM, 30.03 µM) [%]
O=C1NCC(C(=O)N(Cc2cccc(Br)c2)C2CC2)N1 (stereo not drawn) | -2.381 | –
O=C(c1cocn1)N1CCC2(CC1)CC(OCC1CC1)CO2 (stereo not drawn) | 52.58 | –
Cc1ccc(OC2(C(=O)O)CCN(C(=O)c3cccc(F)c3)CC2)cn1 | -5.312 | –
NCCc1n[nH]c(=O)n1-c1cccc(Cl)c1Cl | 4.495 | –
CNS(=O)(=O)c1cccc(CNc2ccc(C(F)(F)F)nn2)c1 | – | 12.97
CC(C)c1noc(C2CCN(S(=O)(=O)c3cccs3)CC2)n1 | -2.602 | –
Cc1noc(C)c1C(=O)N(C)C(C)c1cccnc1 (stereo not drawn) | -5.434 | –
Cc1cccc(CN2CCc3ncnc(N4CCCC4)c3CC2)n1.O=C(O)C(F)(F)F | 43.68 | –
c1nc(CCNc2nc(C3CC3)nc3c2CCNCC3)c[nH]1 | 9.64 | –
CCn1ccnc1CN(C)c1nc(-c2ccc(Cl)cc2)nc2c1CNC2 | 20.89 | –
COCCN1C[C@H]2CC[C@@H]1CN(Cc1cc(=O)c3cc(C)ccc3[nH]1)C2 | 38.8 | –
Cc1nc2c(NCC(C)N(C)c3ccccc3)ncnc2o1 (stereo not drawn) | 33.01 | –
O=C1CC[C@H](C(=O)N(Cc2cccc(Br)c2)C2CC2)N1 | 50.36 | –
COc1ccc(CN2CCC3(CC2)CN(c2ccccn2)CCO3)cc1.O=C(O)C(F)(F)F.O=C(O)C(F)(F)F | -28.76 | –
CCC(=O)c1ccc(Br)cc1NN1c2cc(Br)ccc2C(=O)C1(C)OC (stereo not drawn) | 24.9 | –
CCN1CCN(S(=O)(=O)c2cc(Cl)c(Cl)cc2C)CC1 | – | 23.98
CC1CCN(C(=O)C(C)N2CCc3[nH]nc(C(F)(F)F)c3C2)CC1 (stereo not drawn) | 13.32 | –
Cc1c(-c2ccccc2)nc2c(c(C)c(C)n2CCN(C)C)c1N | 99.06 | –
COCCN1CCCCC12CC(=O)N(c1ccccc1OC)C2.O=C(O)C(F)(F)F (stereo not drawn) | 20.15 | –
Cc1ccccc1C(Nc1ncnc2c1CCNC2)c1ccccc1 (stereo not drawn) | 61.26 | –
Cc1cccc(NC(=O)CNC(=O)c2ccccc2F)c1 | -11.93 | –
COCC1c2c(cnn2C)CCN1C(=O)c1cc(C)on1.O=C(O)C(F)(F)F (stereo not drawn) | 13.09 | –
Cc1nc(S(=O)(=O)N2CCC3(CCCCC3)C2)cn1C | -11.17 | –
Cc1nc2c(c(NCC(O)C(F)(F)F)n1)CCNCC2 (stereo not drawn) | -15.94 | –

SMILES | Percent Effect (30.3 µM, […]) [%] | Percent Effect (30 µM, 30.03 µM) [%]
COc1cccc(Nc2nc(N3CCCC3)nc3c2CNCC3)c1.Cl | 98.87 | –
CC(C)c1noc(-c2ccc(NCC3CCCOC3)nc2)n1 (stereo not drawn) | 22.02 | –
Cl.c1cc(CC2CCCNC2)nc(NCCc2cnccn2)c1 (stereo not drawn) | 2.895 | –
COc1ccc(OC)c(Nc2nc3c(C)nn(C)c3c(=O)n2C)c1 | 46.31 | –
COc1ccc2c(c1)OCC(Cc1ccc(C)nc1N)C2 (stereo not drawn) | -0.8362 | –
COc1cccc(OCC2CCCN(c3cc(C(N)=O)ccn3)C2)c1 (stereo not drawn) | 42.88 | –
CCCc1cc(CNC2CCN(c3nc4ccccc4s3)CC2)on1 | 35.92 | –
COCCN1CCC(Nc2ccc(C#N)cc2F)CC1 | 26.49 | –
CC(C)N(C)C(=O)C1CSCN1S(=O)(=O)c1ccccc1F (stereo not drawn) | 51.74 | –
Cc1ccccc1OCC1CCCN(c2cc(N)nc(N)n2)C1 (stereo not drawn) | 98.85 | –
CNc1nc(C(=O)N2C[C@H]3CC[C@@H]2CN(S(C)(=O)=O)C3)cs1 | 50.94 | –
COCCN1CCCCC12CC(=O)N(c1cccc(C#N)c1)C2.O=C(O)C(F)(F)F (stereo not drawn) | 50.28 | –
Cc1cc(C)n(-c2cncc(N3CCC(C(=O)N(C)C)CC3)n2)n1 | -6.574 | –
CC(c1ccco1)N(C(=O)Cn1nc2n(c1=O)CCCCC2)C1CC1 (stereo not drawn) | -5.38 | –
O=C(c1cccnc1)N1CCC2(CC1)CCN(Cc1ccccn1)C2=O | 28.38 | –
Cc1nc(C(C)Nc2ncnc3c2CCNCC3)c(C)s1 (stereo not drawn) | 9.224 | –
Cc1cc(C(=O)N2C[C@@H](C(=O)O)[C@H](c3ccccc3C)C2)c(C)o1 | – | -7.821
CCc1cnc2c(c1Nc1cccc(OC)c1)c(=O)n(C)c(=O)n2C | 19.41 | –
O=C(O)C(F)(F)F.O=S(=O)(c1ccccc1)N1CCC2(CCCN2Cc2cccc(Cl)c2)C1 (stereo not drawn) | 27.63 | –
COCC(=O)N1CCCC(COc2ccccc2C)C1 (stereo not drawn) | 0.2743 | –
Cc1ccoc1C(=O)NCCS(=O)(=O)N1CCSCC1 | 62.05 | –
O=C(CSc1ccncc1)NC1CC(=O)N(CCc2ccccc2)C1 (stereo not drawn) | 1.719 | –
CCOCCN1CCN(CC(=O)NC2(C#N)CCCC2)CC1CC (stereo not drawn) | 4.261 | –
CCO[C@H]1CO[C@@]2(CCN(Cc3ccc4c(c3)OCO4)C2)C1.O=C(O)C(F)(F)F | 9.141 | –
